Most compounds without a hit are left out; they make up all but 2.9% or so of the library.
DAGLB inh: DAGLB lipase inhibitors, primary screen, biochemical, fluorescence, HTS; HEK293T DAGLB membrane lysate, EnzChek fluorogenic substrate; inhibition, % at 5.17 µM; 0.059% of 340,000 active; AID 504411, 2011; in the data active = inhibition above about 34%;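 also: 0% = enzyme with vehicle and 100% = wells lacking enzyme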
Target sequence (Q8NCG7 whole entry, looked up): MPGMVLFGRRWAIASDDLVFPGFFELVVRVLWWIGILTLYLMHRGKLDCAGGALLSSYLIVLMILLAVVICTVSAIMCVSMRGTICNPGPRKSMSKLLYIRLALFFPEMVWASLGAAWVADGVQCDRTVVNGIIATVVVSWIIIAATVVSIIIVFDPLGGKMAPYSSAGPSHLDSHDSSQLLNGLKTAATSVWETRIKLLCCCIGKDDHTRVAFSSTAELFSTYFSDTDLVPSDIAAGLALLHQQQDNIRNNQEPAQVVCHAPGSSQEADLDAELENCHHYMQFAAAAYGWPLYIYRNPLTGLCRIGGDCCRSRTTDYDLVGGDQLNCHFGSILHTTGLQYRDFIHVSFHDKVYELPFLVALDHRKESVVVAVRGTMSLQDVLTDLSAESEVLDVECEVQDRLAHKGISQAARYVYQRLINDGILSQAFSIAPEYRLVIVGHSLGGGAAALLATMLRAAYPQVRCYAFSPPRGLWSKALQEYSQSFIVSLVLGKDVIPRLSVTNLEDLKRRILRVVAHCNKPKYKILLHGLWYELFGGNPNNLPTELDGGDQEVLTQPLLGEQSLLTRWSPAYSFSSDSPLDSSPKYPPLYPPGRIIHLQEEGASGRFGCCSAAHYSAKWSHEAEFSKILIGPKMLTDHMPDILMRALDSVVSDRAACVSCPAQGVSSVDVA
Cardio protect: cardioprotection against H2O2-induced cell death, primary screen, uHTS, H9c2 cells, ATPLite luminescence | H9c2 cardiomyocytes, H2O2 injury protection, 2 h | protection from H2O2 cell death, % at 20 µM | AID 588492, 2011 | 0.63% of 360,000 active;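 active = compounds giving at least 50% protection of heart cells from peroxide-induced death in the single-dose screen, raw or plate-pattern-corrected value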;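 also: 0% = DMSO wells with peroxide and 100% = DMSO wells without peroxide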
HGIII-sPLA2 inh: human group III sPLA2 inhibitors, primary screen, biochemical, QFRET, BODIPY PC-A2 liposome substrate; Group 3 secretory phospholipase A2 (Homo sapiens), Q9NZ20; QFRET BODIPY PC-A2 liposome hydrolysis, fluorescence; inhibition, % at 12.2 µM; 0.56% of 370,000 active;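 active = inhibition above mean plus 3 SD of compounds lying within the high and low control bounds, cut at about 19% in these data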;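 also: 0% = median of test compound wells and 100% = no enzyme DMSO wells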
Myeloid diff MLP: induction of myeloid progenitor differentiation, primary screen, cell-based, flow cytometry, MLPCN library. ER-HoxA9 myeloid progenitors, lysozyme-GFP differentiation. calls only at 10 µM. 1% of 360,000 active. AID 624256, 2012;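 active = normalized GFP-positive differentiation at or above the plate's own cutoff, the solvent-only control mean plus 3 SD; inconclusive = no clear call, values can overlap the other calls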;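 also: cells exposed to compound for four days before flow analysis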
Rtt109 Vps75: inhibitors of C. albicans Rtt109/Vps75 HAT, primary screen, biochemical, ThioGlo CoA-SH fluorescence, plate reader; Histone acetyltransferase RTT109 (Candida albicans (strain SC5314 / ATCC MYA-2876)), …; purified Rtt109/Vps75, 4 h; inhibition, % at 34.9 µM; 0.16% of 330,000 active; AID 540336, 2011;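 active = inhibition of at least 50% in every replicate; inconclusive = best replicate reaches 50% inhibition but some replicates fall short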
ABHD5-PLIN5 inh: ABHD5-PLIN5 interaction inhibitors, primary screen, cell lysate, split luciferase complementation, luminescence. inhibition, % at 4 µM. Perilipin-5 (Homo sapiens) + 1-acylglycerol-3-phosphate O-acyltransferase ABHD5 (Homo …. Split G. princeps luciferase complementation, 4 h. 0.78% of 360,000 active;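 active = inhibition above the mean inhibition across every tested compound plus 3 SD, cut at about 22% in these data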;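 also: 0% = DMSO only wells and the 100% control is not disclosed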
* marks the source's active call; other numbers are inactive results; i = inactive; u = inconclusive; x = not tested or not shown; + = active, no number.

SMILES	DAGLB inh	Cardio protect	HGIII-sPLA2 inh	Myeloid diff MLP	Rtt109 Vps75	ABHD5-PLIN5 inh
CC(=O)Nc1cccc(C(=O)/C=C/c2ccc(N(C)C)cc2)c1	-180.7	-3.0	-22.6	u	-1.6	13.0
O=C1c2ccccc2S(=O)(=O)N1CC(O)Cn1ccc2ccccc21 (centres undefined)	-5.4	22.4	-15.9	+	0.9	-9.6
Cn1c2ccccc2c2cnn(CC(=O)Nc3ccc(F)cc3F)c(=O)c21	1.1	-3.3	-0.5	+	-8.3	1.4
CCOc1ccc(N=C2NC(=O)/C(=C/C(=O)OC)S2)cc1	1.0	3.2	-6.8	i	-21.5	22.9*
O=C1C2C3C=CC(CNS(=O)(=O)c4ccccc4)(O3)C2C(=O)N1c1ccc(Cl)cc1 (centres undefined)	2.2	-28.0	2.2	i	2.9	15.3
COc1ccc(Cl)cc1NC(=O)CN(C)C(=O)Cc1n[nH]c(=O)c2ccccc12	-1.7	100.4*	-0.9	i	12.4	1.9
O=C(N/N=C/c1ccccc1O)C1CC(=O)N(c2ccc(Cl)cc2)C1 (centres undefined)	2.1	55.1*	-4.1	i	-23.0	-0.1
CC(C)C[C@H](NC(=O)OC(C)(C)C)C(=O)NCC1CCC(C(=O)N[C@@H](Cc2ccccc2)C(=O)O)CC1 (some centres undefined)	1.2	-0.8	-5.0	i	-0.2	-8.4
CCOC(=O)CSc1nc2ccccc2c(=O)[nH]1	-3.5	58.0*	-4.9	i	2.0	3.2
O=C(N/N=C/c1ccccn1)c1ccc(Cl)cc1	2.8	0.0	2.3	u	-7.9	0.8
O=C(CNC(=O)c1ccccc1F)N/N=C/c1cc(Br)ccc1OC(=O)/C=C/c1ccco1	6.4	57.0*	-11.9	i	10.0	0.8
O=C(CSc1nc(O)c(C(c2ccccc2)c2ccccc2)c(=O)[nH]1)N1CCOCC1	1.0	-8.8	-2.5	i	2.6	1.2
N#Cc1c(NC(=O)c2ccccc2Cl)n(Cc2ccccc2)c2nc3ccccc3nc12	7.7	-17.8	-32.2	+	0.7	-42.6
CN(C(=O)c1cccc(NC(=O)Cc2cccc(NC(=O)C3CCCN(C(=O)C4CCCCC4)C3)c2)c1)C1CC1 (centres undefined)	0.9	9.2	5.3	i	-19.5	4.4
Cn1c(C(=O)OCC(=O)NCc2ccco2)cc2sccc21	3.2	6.4	-10.6	i	1.6	23.1*
COc1cccc(CN(C)C(=O)CCNC(=O)c2ccc(Br)cc2)c1	4.0	5.1	0.1	+	33.5	8.3
COc1ccccc1NC(=O)CON=C(N)CC(=O)NC1CCCCC1	-2.3	1.0	3.3	+	6.5	-5.0
COc1ccc(C)cc1NC(=O)C1CCN(C(=O)c2ccco2)CC1	-2.1	2.5	0.6	i	5.2	0.3
CN1CCc2cc(O)c(O)cc2C(c2ccccc2)C1 (centres undefined)	1.6	54.3*	-16.3	i	7.1	-1.4
CC1CC(=O)C(C(C2=C(O)CC(C)CC2=O)c2ccccc2)=C(O)C1 (centres undefined)	-3.2	-0.8	1.7	i	-2.0	23.1*
N#C/C(=C/c1ccncc1)c1nc2ccccc2c(=O)[nH]1	4.2	-0.8	2.2	i	-7.5	7.8
O=C(CN1CCN(S(=O)(=O)c2ccc(F)cc2)CC1)Nc1ccc(F)cc1F	-1.1	9.7	-4.7	+	-9.0	-3.5
Cc1ccc(N=CC2=C(O)CC(C)(C)CC2=O)nc1	1.5	4.3	-5.4	i	6.0	3.6
Cc1ccc(NC(=O)CCc2nc3sc4c(c3c(=O)[nH]2)CCCC4)nc1	5.6	10.5	x	i	1.7	4.0
CCCN(Cc1cc2cc(C)ccc2[nH]c1=O)C(=O)c1cccc([N+](=O)[O-])c1	-0.1	3.1	2.6	i	4.9	2.6
SMILES	DAGLB inh	Cardio protect	HGIII-sPLA2 inh	Myeloid diff MLP	Rtt109 Vps75	ABHD5-PLIN5 inh
CCOC(=O)CSc1nc2sc(C)c(C)c2c(=O)[nH]1	-2.2	51.9*	-2.3	i	0.0	8.8
O=C(NNC(=S)Nc1ccc(F)c(Cl)c1)c1ccccc1Br	5.3	-9.0	25.7*	i	2.3	-13.7
COc1ccc(NC(=S)N2CCN(Cc3cccc(F)c3)CC2)c(OC)c1	-1.6	-8.2	9.5	i	-1.5	-1.2
COc1ccc(/C=N/NC(=O)CNC(=O)/C=C/c2ccccc2OC)cc1	-0.6	2.9	0.3	+	-8.2	1.4
CC(C)COc1cccc(C(=O)N2CCN(C(=O)c3ccco3)CC2)c1	1.7	-3.9	1.2	i	2.2	-3.8
Cn1c(=O)c2[nH]c(NN=Cc3cccc(Br)c3)nc2n(C)c1=O	0.1	50.1*	4.5	i	5.1	-3.1
O=C(CNC(=O)c1ccc(F)cc1)N/N=C/c1cc(Br)ccc1OC(=O)/C=C/c1ccco1	3.7	80.5*	2.3	i	-0.5	-0.9
COc1cc2c3nnc(-c4ccccc4)c-3cn(Cc3ccc(F)cc3)c2cc1OC	0.8	-8.6	-11.1	i	-8.7	12.6
C[C@H](CO)N1C[C@H](C)[C@@H](CN(C)CC2CC2)OCc2cnnn2CCCC1=O	1.0	10.8	3.3	+	x	0.3
Nc1ccccc1SCc1ccccc1Cl	x	-6.0	16.2	i	0.1	0.9
CC1(c2ccc([N+](=O)[O-])cc2)NC(=O)NC1=O (centres undefined)	-1.2	1.3	-1.3	i	11.5	6.1
O=C(N/N=C/c1ccccc1Br)c1ccc(CSc2cccc3cccnc23)cc1	-3.4	-0.8	1.5	i	x	-5.2
CC(Cc1ccccc1)C(=O)N[C@@H](CO)Cc1ccccc1 (some centres undefined)	-4.1	0.3	11.5	+	2.1	5.0
CC1(C)N=C(N)N=C(N)N1c1ccc(OCC(=O)N2CCOCC2)c(Cl)c1	-1.2	0.8	7.0	+	x	1.7
Oc1ccc(C[C@H]2CN([C@@H](Cc3cccc(O)c3)CN3CCC[C@@H]3CN3C(=S)NC[C@@H]3Cc3ccccc3)C(=S)N2CC2CCCCC2)cc1	x	-8.6	-4.5	+	x	23.3*
CC1CCCC(C)N1C(=O)CSc1nnc(COc2ccccc2)n1-c1ccccc1 (centres undefined)	2.3	-1.8	-13.0	i	0.4	5.5
Cc1nnc(-c2cccc(Br)c2)c2cn(-c3ccccc3Cl)nc12	-0.2	18.1	0.5	i	-2.6	-1.4
Cc1ccc(/C=C/C(=O)N2CCN(c3ncccn3)CC2)o1	-2.8	-13.4	-5.0	i	7.4	19.6
